The text below walks through data of PubChem BioAssay (NCATS).

“And” between values parts separate entries of the source, which are not always exact repeats. Equal entries are not always repeated. Records with an inconclusive call do not appear. The source made the active and inactive calls. Unless noted, calls come from the whole dose curve; as a rule, active = well fitted curve in the direction sought with a large enough effect; inconclusive = small, poorly fitted or top-dose-only effect, or another doubt; inactive = no such curve, though single readings can be large; an effect the other way counts as inactive or inconclusive.

Test [1] in a line: Cell Viability - Jurkat (AID 426;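 active = dose-dependent loss of cell ATP signal giving a full or clear fitted curve, ranked by lower potency value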; note: potency is the fitted concentration of half-maximal effect). Conditions: qHTS. In a few lines: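 Cytotoxicity was scored as loss of cellular ATP, measured by luciferase-based luminescence, in Jurkat clone E6-1 cells after 40 h compound treatment; tamoxifen and doxorubicin served as positive controls.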
A general note: qHTS replaces the single test concentration by a dilution series.

Test [2] can be described thus: Cell Viability - Hek293 (AID 427;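 active = compounds whose dose-response curve shows a full or clear partial loss of cell viability, called from curve shape rather than a numeric limit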;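 note: potency is the fitted concentration of half-maximal effect; cells exposed to compound for 40 hours at 37 °C before reading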). The following applies: qHTS. The procedure, abridged: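 HEK293 cells in complete medium were exposed to compound for 40 hr at 37 °C, then cellular ATP was read by CellTiter-Glo luminescence. Data were normalized to DMSO (basal) and 100 uM tamoxifen (100% inhibition), and AC50 came from Hill fits.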
Test [3] can be described thus: Cell Viability - HepG2 (AID 433; calls by dose curve; note: potency is the fitted concentration of half-maximal effect). The following applies: qHTS. In a few lines: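 Cytotoxicity is scored as loss of intracellular ATP in HepG2 cells exposed to compounds for 40 h. Concentration-response curves, normalized to DMSO and 100 uM tamoxifen, give AC50 values.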
A short description of test [4]: Cell Viability - HUV-EC-C (AID 542). Note: % is set by controls: 0 for no effect and ±100 for the full control effect; nearly all actives have a fitted effect of over 35% in size. Conditions: HUV-EC-C endothelial cell viability, qHTS; series mostly up to 92.2 µM. The procedure, abridged: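 Concentration-dependent ATP loss in HUV-EC-C cells is the measure. Exposure lasts 40 hr at 37 °C; luminescence follows CellTiter-Glo addition, and Hill fits give AC50.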
A short description of test [5]: Cell Viability - H-4-II-E (AID 543). Note: % is set by controls: 0 for no effect and ±100 for the full control effect; nearly all actives have a fitted effect of over 35% in size. Conditions: H-4-II-E rat hepatoma viability; series mostly up to 92.2 µM. In a few lines:
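AC50 from Hill-modelled qHTS concentration-response curves. H-4-II-E rat hepatoma cells in complete medium, 40 hr exposure at 37 °C, viability by CellTiter-Glo ATP luminescence.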

Test [6] in a line: Cell Viability - SH-SY5Y (AID 544). Note: nearly all actives have a fitted effect of over 55% in size. The following applies: SH-SY5Y neuroblastoma cell viability; series mostly up to 92.2 µM. The procedure, abridged:
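Quantitative HTS in SH-SY5Y neuroblastoma cells, 40 hr treatment at 37 °C, ATP content by luciferase luminescence; AC50 from Hill fits.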

Test [7] is described as follows: Cellular Toxicity (caspase-3) SHSY5Y (AID 657). Conditions: SH-SY5Y caspase-3 activation, DMSO zero, 10 µM staurosporine = 100%; series mostly up to 91.7 µM. The procedure, abridged:
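Cells plated and incubated 5 h at 37 °C, dosed over a concentration range, incubated 16 h, then given Caspase-Glo 3/7 reagent for 1 h at room temperature before luminescence reading. Staurosporine (10 uM) defined full stimulation.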

A short description of test [8]: Cellular Toxicity (caspase-3) SK-N-SH (AID 661). Conditions: SK-N-SH caspase-3 activation, qHTS, DMSO as zero, staurosporine as full; series mostly up to 91.7 µM. The procedure, abridged:
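Apoptosis readout in SK-N-SH neuroblastoma: Caspase-Glo 3/7 luminescence following 16 hr treatment in complete culture medium. Normalization used DMSO and 10 uM staurosporine controls.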

Test [9] in a line: Cellular Toxicity (caspase-3) H-4-II-E (AID 663).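 Note: cells exposed to compound for 16 hr before readout.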 The following applies: H-4-II-E rat hepatoma; Potency: caspase-3 activation; series mostly up to 92.2 µM. In a few lines:
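H-4-II-E rat hepatoma, 1500 cells/well, 5 hr settle at 37 °C; compound 16 hr, 37 °C, complete medium; Caspase-Glo 3/7, 20 min RT; luminescence. DMSO = 0%, 100 uM tamoxifen = 100%; Hill-equation AC50.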

The nature of test [10]: Cellular Toxicity (caspase-3) N2a (AID 665).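 Note: compound exposure lasted 16 h at 37 °C before readout.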 Conditions: N2a cells, luminescence, normalized: DMSO 0%, 10 µM staurosporine 100%; series mostly up to 92.2 µM. In a few lines: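 Concentration-response qHTS: compound-induced caspase-3/7 luminescence in N2a cells (16 h, 37 °C), relative to DMSO and 10 uM staurosporine controls; AC50 obtained using the standard Hill equation.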

The nature of test [11]: Cellular Toxicity (caspase-3) NIH 3T3 (AID 666).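 Note: caspase signal read after 16 h compound exposure; 0% = DMSO basal and 100% = 100 µM tamoxifen stimulation.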 Conditions: NIH 3T3 caspase-3 activation, apoptosis/toxicity, 0% DMSO, 100% is 100 µM tamoxifen; series mostly up to 92.2 µM. In a few lines: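 Activity: caspase-3/7 induction, NIH 3T3 cells, 16 hr treatment at 37°C, luminescent Caspase-Glo detection; AC50 via Hill equation.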
Test [12] is described as follows: MultiTox-Fluor Cytotoxicity Assay - LYMP1-001 - Dead Cells (AID 946).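 Note: 0% = DMSO and 100% = tetraoctylammonium bromide.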 The following applies: LYMP1-001 lymphoblastoid cells, dead-cell protease fluorescence; series mostly up to 92.2 µM. The procedure, abridged:
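LYMP1-001 lymphoblastoid cells (2500/well) treated 16 h at 37 C. Dead-cell protease cleavage of bis-AAF-R110 read at Ex/Em 485/520. Normalized to DMSO and 15 uM tetraoctylammonium bromide; AC50 from Hill fits.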

The nature of test [13]: Cell Viability - LYMP1-002 - Assay at 16 hr (AID 948).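 Note: 0% = DMSO alone and full effect = 92 µM tetraoctylammonium bromide.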 The following applies: LYMP1-002 lymphoblastoid cell viability; series mostly up to 92.2 µM. In a few lines:
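Acute cytotoxicity is scored as a concentration-dependent fall in intracellular ATP in a human lymphoblastoid line (LYMP1-002) after 16 hr compound exposure at 37 C, measured by luciferase luminescence.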

A short description of test [14]: MultiTox-Fluor Cytotoxicity Assay - LYMP1-002 - Live Cells (AID 955). Note: % is set by controls: 0 for no effect and ±100 for the full control effect. Conditions: LYMP1-002 lymphoblastoid live-cell protease fluorescence viability; series mostly up to 46.1 µM. In a few lines: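 In this qHTS viability format, lymphoblastoid cells (LYMP1-002, human) received compound for 16 hr at 37 C. Fluorogenic GF-AFC cleavage by viable cells was detected at 405/510 nm after 1 h at room temperature.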

The nature of test [15]: MultiTox-Fluor Cytotoxicity Assay - LYMP1-003 - Dead Cells (AID 961).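 Note: 0% = DMSO and 100% = tetraoctylammonium bromide; nearly all actives have a fitted effect of over 70% in size.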 The following applies: LYMP1-003 lymphoblastoid cells, dead-cell protease fluorescence; series mostly up to 92.2 µM. The procedure, abridged: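 LYMP1-003 human lymphoblastoid cells (2500/well) exposed to compound 16 h at 37 C in complete medium; dead-cell protease read with bis-AAF-R110 fluorescence (Ex/Em 485/520) after 60 min at room temperature. Normalized to DMSO and 15 uM tetraoctylammonium bromide; AC50 from Hill fit.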

Test [16] in a line: Cell Viability - LYMP2-003 (AID 965).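 Note: cells exposed to compounds for 24 h before reading; 0% = DMSO only and full effect = 92 µM tetraoctylammonium bromide; nearly all actives have a fitted effect of over 50% in size.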 Conditions: LYMP2-003 lymphoblastoid cell viability; series mostly up to 92.2 µM. In a few lines: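 Acute cytotoxicity is scored as a concentration-dependent drop in intracellular ATP, measured by luciferase luminescence in human lymphoblastoid cells treated for 24 hours at 37 C. AC50 values derive from Hill-equation modelling.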
Test [17] can be described thus: Cell Viability - LYMP2-020 (AID 986).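 Note: cells exposed to compound for 24 h at 37 °C; plate controls were DMSO only for no effect and tetraoctylammonium bromide at 92 µM for full effect; nearly all actives have a fitted effect of over 55% in size.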 The following applies: series mostly up to 92.2 µM. The procedure, abridged:
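Cells at 2500 per well receive a 24 hr compound exposure at 37 C. Viability is measured as ATP-dependent luciferase luminescence, with AC50 modeled from qHTS concentration-response curves.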

Test [18] is described as follows: Cell Viability - LYMP2-022 (AID 987).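 Note: 0% = DMSO alone and full effect = tetraoctylammonium bromide at 92 µM; nearly all actives have a fitted effect of over 55% in size.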 The following applies: LYMP2-022 lymphoblastoid cell viability; series mostly up to 92.2 µM. The procedure, abridged: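 In this qHTS cytotoxicity screen, compound titrations were incubated 24 hr at 37 C with human lymphoblastoid cells in complete medium. Luciferase-based ATP luminescence provided the viability signal.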
The nature of test [19]: Cell Viability - LYMP2-024 (AID 988).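 Note: plate controls were DMSO only for no effect and 92 µM tetraoctylammonium bromide for full effect; nearly all actives have a fitted effect of over 60% in size.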 Conditions: LYMP2-024 lymphoblastoid cell viability; series mostly up to 92.2 µM. The procedure, abridged:
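Cells at 2500 per well received compound for 24 hr after a 5 hr settling period. Viability was scored by CellTiter-Glo luminescence, with AC50 from Hill fits.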

Test [20] in a line: qHTS assay for small molecule antagonists of retinoid X receptor alpha signaling (AID 588546).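 Note: cells stimulated with 9-cis-retinoic acid as agonist; % is set by controls: 0 for no effect and ±100 for the full control effect.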 Conditions: HEK293T RXRa-UAS-bla, beta-lactamase ratio, antagonist mode; measured here: W530 green channel, cytotoxicity proxy. The procedure, abridged:
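Beta-lactamase reporter inhibition, read as CCF4 fluorescence ratio (ex 405, em 460/530 nm) after 2 h at RT. HEK293T UAS-bla cells, 2500/well, were stimulated with 9-cis-RA at 500 or 100 nM final alongside test compound for 18 h at 37 C.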

For `CCC(O)OC(O)CC` (stereo not given), the Potency in [1], in [2] and in test [3] was > 92 µM (inactive) throughout. Moreover, the result in test [4], in [7], in [8], in test [10] and in [11] was inactive. Moreover, the Potency entry in test [5], in [6], in test [9], in [12], in test [13] and in test [14] was “inactive” throughout. For the same molecule, the Potency result in test [15], in test [16], in [17], in test [18] and in [19] was “inactive” throughout. Also, the max response in [20] was -6.87% and -7.76%.
Consider `COc1ccc2nc(N)sc2c1`, for which the Potency in [1], in test [2] and in [3] was > 92 µM (inactive) throughout. The outcome in test [4], in test [7], in test [8], in [10] and in [11] was inactive. The Potency result in test [5], in [6], in test [9], in test [12], in test [13] and in test [14] was “inactive” in each case. Moreover, the Potency entry in test [15], in test [16], in [17], in [18] and in [19] was “inactive” each time. Also, the max response in test [20] is -1.24% and 0.0893%.
For `Clc1cc(Cl)c(Cl)cc1Cl`, the Potency in test [1], in test [2] and in [3] was > 92 µM (inactive) each time. For the same molecule, the molecule was called inactive in test [4], in [7], in [8], in test [10] and in test [11]. Moreover, the Potency result in test [5], in [6], in test [9], in test [12], in test [13] and in test [14] was “inactive” in each case. Also, the Potency result in test [15], in test [16], in test [17], in [18] and in test [19] was “inactive” each time. Moreover, the max response in test [20] was -13.2% and -12.3%.
As to `CC1=CC(C)(C)Nc2ccccc21`, the Potency in test [1], in test [2] and in test [3] was > 92 µM (inactive) in each case. The molecule was classed as inactive in [4], in test [7], in [8], in [10] and in [11]. Further, the Potency result in test [5], in [6], in [9], in test [12], in [13] and in test [14] was “inactive” each time. Besides, the Potency result in test [15], in [16], in [17], in test [18] and in [19] was “inactive” in each case. Besides, the max response in test [20] was -11.3% and -9.31%.
As to `CCCCCCCCO`, the Potency in test [1], in [2] and in test [3] was > 92 µM (inactive) throughout. Moreover, the outcome in test [4], in test [7], in [8], in [10] and in test [11] was inactive. The Potency entry in test [5], in test [6], in [9], in test [12], in test [13] and in [14] was “inactive” in each case. In addition, the Potency result in [15], in test [16], in [17], in [18] and in [19] was “inactive” each time. For the same molecule, the max response in test [20] is -5.18% and -18.2% and -19.2%.
